# Measured values reported in PubChem BioAssay (EPA / NIEHS).
# Records with an inconclusive call do not appear. Calls of active or inactive are those of the source. Rule for the calls: active = hit-call score of the fitted dose curve at least 0.9, where 1 is the maximum; inconclusive = response in the unintended direction; inactive = score below 0.9.
# Columns and labels:
# [1] = biological target: rat Neurokinin-1 Receptor (NK1), Tacr1 (gene 24807) (UniProt P14600); assay: NVS_GPCR_rNK1: NovaScreen (NVS) G Protein-Coupled Receptor Assay for rat Neurokinin-1 Receptor (NK1) (AID 2283309)
# How it was run: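 Rat submaxillary gland membranes; radioligand displacement read by filter-based scintillation counting after 1 h. Primary screen in duplicate at 25 uM; actives retested in concentration series; loss of binding fitted versus DMSO.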
# [2] = biological target: Sodium channel protein type 1 subunit alpha (Rattus norvegicus) (UniProt P04774); assay: NVS_IC_rNaCh_site2: NovaScreen (NVS) Ion Channel Assay for rat Sodium Channel, Site 2 (NaCh) (AID 2283322);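 note: hit means loss of radioligand binding signal relative to DMSO so AC50 marks displacement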
# How it was run: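 Membranes: rat forebrain. Format: competitive radioligand displacement, filter separation, scintillation readout, 1 h exposure. Primary screen in duplicate at 25 uM; actives retested in concentration series.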
# [3] = biological target: human Peripheral-type Benzodiazepine Receptor (PBR), TSPO (gene 706) (UniProt P30536); assay: NVS_MP_hPBR: NovaScreen (NVS) Membrane Protein Assay for human Peripheral-type Benzodiazepine Receptor (PBR) (AID 2283331);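 note: hits reduce radioligand binding relative to DMSO baseline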
# How it was run: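 Radioligand displacement on human colonic cell membranes, 1 h incubation; bound radioactivity by filtration and scintillation counting. Primary screen in duplicate at 25 uM single concentration, actives followed up in concentration series; loss of binding versus DMSO.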
# [4] = biological target: rat Opioid Receptor, Non-selective Sodium (Na+) Binding, Oprm1 (gene 25601) (UniProt P33535); assay: NVS_GPCR_rOpiate_NonSelectiveNa: NovaScreen (NVS) G Protein-Coupled Receptor Assay for rat Opioid Receptor, Non-selective Sodium (Na+) Binding (AID 2283311)
# How it was run: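 Rat forebrain membranes, radioligand displacement with filter scintillation counting, 1.5 h incubation. Screened in duplicate at 25 µM; hits then run in concentration-response up to 50 µM; loss of binding fitted versus DMSO.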
# [5] = biological target: rat Thyrotropin Releasing Hormone Receptor (TRH), Trhr (gene 25570) (UniProt Q01717); assay: NVS_GPCR_rTRH: NovaScreen (NVS) G Protein-Coupled Receptor Assay for rat Thyrotropin Releasing Hormone Receptor (TRH) (AID 2283329);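 note: hit means lower bound tracer signal versus DMSO baseline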
# How it was run: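 Rat forebrain membranes; radioligand displacement at TRH receptor by filter-based scintillation counting, read 4 h after dosing. Duplicate single-point screen at 25 uM, actives rerun in concentration series; loss of signal relative to DMSO.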
# [6] = biological target: rat Neurokinin-3 Receptor (NK3), Tacr3 (gene 24808) (UniProt P16177); assay: NVS_GPCR_rNK3: NovaScreen (NVS) G Protein-Coupled Receptor Assay for rat Neurokinin-3 Receptor (NK3) (AID 2283310)
# How it was run: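 Rat cortical membranes; radioligand binding with filtration and scintillation counting, 2 h after dosing. Primary screen in duplicate at 25 uM, then concentration-response up to 50 uM; loss of binding signal relative to DMSO.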
# [7] = biological target: rat Somatostatin Receptor (SST), Sstr1 (gene 25033) (UniProt P28646); assay: NVS_GPCR_rSST: NovaScreen (NVS) G Protein-Coupled Receptor Assay for rat Somatostatin Receptor (SST) (AID 2283314)
# How it was run: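 Rat forebrain membranes; radioligand displacement read by filter-based scintillation counting 1 h after dosing. Primary screen in duplicate at 25 uM. Actives (e.g., 30% inhibition) were rerun as concentration-response to 50 uM max and fitted against DMSO.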
# [8] = biological target: rat Vasopressin 1 Receptor (V1), Avpr1a (gene 25107) (UniProt P30560); assay: NVS_GPCR_rV1: NovaScreen (NVS) G Protein-Coupled Receptor Assay for rat Vasopressin 1 Receptor (V1) (AID 2283316)
# How it was run: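 Radioligand binding on rat liver membranes, 1.5 h incubation, filter-based scintillation counting. Single 25 uM screen in duplicate; chemicals meeting threshold (e.g. 30% inhibition) run in concentration-response up to 50 uM.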
# [9] = NVS_IC_rCaDHPRCh_L: NovaScreen (NVS) Ion Channel Assay for rat Calcium Channel, Type L, Dihydropyridine Site (CaDHPRCh_L) (AID 2283320)
# How it was run: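 Radioligand binding to dihydropyridine site on rat cortical membranes, filter-based scintillation counting, 1 h after dosing. Screened in duplicate at 25 uM; actives rerun in concentration-response up to 50 uM. Loss of signal versus DMSO baseline.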
# [10] = biological target: rat Gamma-Aminobutyric Acid Type A Receptor, Non-Selective (GABAR-NonSelective), Gabra1 (gene 29705) (UniProt P62813); assay: NVS_LGIC_rGABAR_NonSelective: NovaScreen (NVS) Ligand-Gated Ion Channel Assay for rat Gamma-Aminobutyric Acid Type A Receptor, Non-Selective (GABAR-NonSelective) (AID 2283326)
# How it was run: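 Radioligand displacement on rat whole-brain extract, 1 h, filter scintillation readout; signal loss fitted versus DMSO. Primary screen in duplicate at 25 uM; hits (e.g. ≥30% inhibition) retested in concentration-response up to 50 uM.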
# [11] = biological target: rat Neonicotinoid receptor (NNR), Chrna7 (gene 25302) (UniProt Q05941); assay: NVS_LGIC_rNNR_BungSens: NovaScreen (NVS) Ligand-Gated Ion Channel Assay for rat Neonicotinoid receptor (NNR) (AID 2283315)
# How it was run: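 Radioligand displacement binding on rat cortical membranes, 2.5 h incubation, filtration and scintillation counting. Loss of specific binding fitted relative to DMSO.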
# NCBI gene 24521 = assay: NVS_IC_rKATPCh: NovaScreen (NVS) Ion Channel Assay for rat Potassium Channel, ATP-Sensitive (KATPCh) (AID 2283319)
# How it was run: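 Rat cortical membranes; radioligand binding at ATP-sensitive K channel site, filter-based scintillation counting 2 h after dosing. Single-point duplicate screen at 25 uM, hits rerun in concentration-response up to 50 uM; loss of signal versus DMSO.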
# [12] = biological target: rat Glutamate, AMPA Site (AMPA), Gria1 (gene 50592) (UniProt P19490); assay: NVS_LGIC_rAMPA: NovaScreen (NVS) Ligand-Gated Ion Channel Assay for rat Glutamate, AMPA Site (AMPA) (AID 2283324)
# How it was run: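 Rat forebrain membranes; radioligand binding read 1 h after dosing by filtration and scintillation counting. Duplicate single-point screen at 25 uM, then concentration-response to 50 uM for threshold hits (e.g. 30% inhibition); loss of signal vs DMSO.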
# [13] = biological target: rat Glutamate, NMDA Agonist Site (GluNMDA), Grin1 (gene 24408) (UniProt P35439); assay: NVS_LGIC_rGluNMDA_Agonist: NovaScreen (NVS) Ligand-Gated Ion Channel Assay for rat Glutamate, NMDA Agonist Site (GluNMDA) (AID 2283327)
# How it was run: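 Rat forebrain membranes, radioligand binding in the agonist-site protocol; 1 h after dosing; filter-based scintillation counting. Single-concentration duplicate screen at 25 uM, then concentration-response up to 50 uM for actives; gain-of-signal vs DMSO.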
# [14] = biological target: rat Glutamate Metabotropic Receptor 5 (MGluR5), Grm5 (gene 24418) (UniProt P31424); assay: NVS_GPCR_rmMGluR5: NovaScreen (NVS) G Protein-Coupled Receptor Assay for rat Glutamate Metabotropic Receptor 5 (MGluR5) (AID 2283307)
# How it was run: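 Rat whole-brain membrane preparation; filter-based radioligand binding read by scintillation counting, 1.5 h after dosing. Single-point screen at 25 uM in duplicate; hits over threshold (e.g. 30% inhibition) retested in concentration-response up to 50 uM; loss of signal vs DMSO.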
# [15] = biological target: human Serotonin, 5-Hydroxytryptamine Receptor 3 (5HT3), HTR3A (gene 3359) (UniProt P46098); assay: NVS_LGIC_h5HT3: NovaScreen (NVS) Ligand-Gated Ion Channel Assay for human Serotonin, 5-Hydroxytryptamine Receptor 3 (5HT3) (AID 2283325)
# How it was run: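 Radioligand displacement binding to human 5-HT3 from HEK293 membranes, read by filter-based scintillation counting after 1 h. Screen at 25 uM in duplicate; chemicals passing threshold were retested in concentration-response up to 50 uM.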
# Sequence of rat Neurokinin-1 Receptor (NK1), Tacr1 (gene 24807) (P14600 whole entry, looked up): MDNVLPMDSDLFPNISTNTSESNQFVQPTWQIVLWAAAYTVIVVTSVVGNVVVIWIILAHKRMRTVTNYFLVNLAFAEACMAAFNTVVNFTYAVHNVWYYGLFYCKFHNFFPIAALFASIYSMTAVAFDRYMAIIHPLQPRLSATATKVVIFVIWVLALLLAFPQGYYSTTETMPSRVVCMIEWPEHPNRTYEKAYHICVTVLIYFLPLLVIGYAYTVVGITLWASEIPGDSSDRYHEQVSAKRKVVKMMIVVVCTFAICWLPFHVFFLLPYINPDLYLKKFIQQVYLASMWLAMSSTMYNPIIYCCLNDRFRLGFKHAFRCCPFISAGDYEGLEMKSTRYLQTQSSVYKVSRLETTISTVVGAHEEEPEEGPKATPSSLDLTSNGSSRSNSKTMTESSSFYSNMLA
# Sequence of rat Somatostatin Receptor (SST), Sstr1 (gene 25033) (P28646 whole entry, looked up): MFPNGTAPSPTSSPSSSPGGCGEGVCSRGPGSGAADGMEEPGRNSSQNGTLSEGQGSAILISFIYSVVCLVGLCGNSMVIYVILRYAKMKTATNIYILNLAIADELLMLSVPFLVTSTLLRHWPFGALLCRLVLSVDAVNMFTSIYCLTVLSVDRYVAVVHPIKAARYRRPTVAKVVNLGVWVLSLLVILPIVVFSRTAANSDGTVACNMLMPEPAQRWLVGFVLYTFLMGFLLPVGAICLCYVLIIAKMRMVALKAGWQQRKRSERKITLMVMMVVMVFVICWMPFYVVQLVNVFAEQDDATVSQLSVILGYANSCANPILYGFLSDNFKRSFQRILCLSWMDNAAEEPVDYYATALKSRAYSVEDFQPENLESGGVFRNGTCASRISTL
# Sequence of rat Neonicotinoid receptor (NNR), Chrna7 (gene 25302) (Q05941 whole entry, looked up): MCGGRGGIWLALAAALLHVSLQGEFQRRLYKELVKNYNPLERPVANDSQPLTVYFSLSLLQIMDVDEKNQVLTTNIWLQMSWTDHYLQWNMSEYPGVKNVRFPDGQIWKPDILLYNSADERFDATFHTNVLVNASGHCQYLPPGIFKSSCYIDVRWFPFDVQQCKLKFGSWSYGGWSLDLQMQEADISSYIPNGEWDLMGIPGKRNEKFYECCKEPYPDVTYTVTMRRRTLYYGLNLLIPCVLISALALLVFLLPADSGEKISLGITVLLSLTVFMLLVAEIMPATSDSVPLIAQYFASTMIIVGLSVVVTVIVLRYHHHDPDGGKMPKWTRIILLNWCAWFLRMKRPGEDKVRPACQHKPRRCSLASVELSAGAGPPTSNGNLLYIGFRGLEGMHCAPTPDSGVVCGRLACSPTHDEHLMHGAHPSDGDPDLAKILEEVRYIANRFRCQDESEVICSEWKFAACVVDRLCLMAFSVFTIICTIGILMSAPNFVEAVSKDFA
# Sequence of rat Glutamate, AMPA Site (AMPA), Gria1 (gene 50592) (P19490 whole entry, looked up): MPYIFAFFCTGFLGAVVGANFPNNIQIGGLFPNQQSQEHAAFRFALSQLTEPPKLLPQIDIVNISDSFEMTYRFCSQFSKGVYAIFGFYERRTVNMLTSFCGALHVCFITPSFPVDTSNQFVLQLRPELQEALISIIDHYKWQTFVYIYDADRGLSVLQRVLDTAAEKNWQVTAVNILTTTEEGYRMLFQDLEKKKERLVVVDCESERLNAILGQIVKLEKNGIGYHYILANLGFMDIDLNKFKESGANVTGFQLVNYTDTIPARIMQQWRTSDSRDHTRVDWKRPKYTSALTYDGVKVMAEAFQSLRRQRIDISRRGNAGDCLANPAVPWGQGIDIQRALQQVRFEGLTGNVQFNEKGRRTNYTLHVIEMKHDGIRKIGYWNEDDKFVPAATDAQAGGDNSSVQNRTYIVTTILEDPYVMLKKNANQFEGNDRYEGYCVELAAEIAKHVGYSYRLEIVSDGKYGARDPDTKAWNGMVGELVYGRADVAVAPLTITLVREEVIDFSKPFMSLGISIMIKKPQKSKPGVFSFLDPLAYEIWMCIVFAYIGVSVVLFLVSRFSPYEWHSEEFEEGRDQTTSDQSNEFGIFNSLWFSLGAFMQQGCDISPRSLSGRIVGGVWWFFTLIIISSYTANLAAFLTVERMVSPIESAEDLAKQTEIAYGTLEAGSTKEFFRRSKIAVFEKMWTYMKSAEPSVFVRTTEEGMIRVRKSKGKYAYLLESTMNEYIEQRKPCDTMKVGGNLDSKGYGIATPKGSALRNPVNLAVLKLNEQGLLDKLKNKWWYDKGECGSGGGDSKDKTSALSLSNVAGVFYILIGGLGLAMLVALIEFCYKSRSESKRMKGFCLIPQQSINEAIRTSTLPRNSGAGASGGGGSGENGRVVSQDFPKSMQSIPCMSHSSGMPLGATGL
# Sequence of human Peripheral-type Benzodiazepine Receptor (PBR), TSPO (gene 706) (P30536 whole entry, looked up): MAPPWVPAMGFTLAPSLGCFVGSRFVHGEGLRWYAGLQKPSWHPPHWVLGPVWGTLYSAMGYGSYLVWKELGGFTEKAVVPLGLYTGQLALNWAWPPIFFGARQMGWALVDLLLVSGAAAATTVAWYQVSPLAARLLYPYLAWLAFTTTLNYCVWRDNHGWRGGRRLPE
# Sequence of rat Neurokinin-3 Receptor (NK3), Tacr3 (gene 24808) (P16177 whole entry, looked up): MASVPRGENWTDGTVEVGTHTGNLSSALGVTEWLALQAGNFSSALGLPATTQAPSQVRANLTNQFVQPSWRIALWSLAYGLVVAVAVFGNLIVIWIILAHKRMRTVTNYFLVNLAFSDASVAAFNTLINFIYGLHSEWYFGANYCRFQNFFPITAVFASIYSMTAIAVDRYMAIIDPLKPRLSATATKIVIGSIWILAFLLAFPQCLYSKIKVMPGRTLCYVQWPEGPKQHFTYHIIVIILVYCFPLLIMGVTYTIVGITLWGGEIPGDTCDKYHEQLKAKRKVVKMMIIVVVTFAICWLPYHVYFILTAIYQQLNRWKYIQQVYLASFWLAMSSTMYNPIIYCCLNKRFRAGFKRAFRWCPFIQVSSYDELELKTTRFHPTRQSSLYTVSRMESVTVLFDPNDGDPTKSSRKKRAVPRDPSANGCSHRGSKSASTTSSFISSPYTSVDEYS
# Sequence of rat Vasopressin 1 Receptor (V1), Avpr1a (gene 25107) (P30560 whole entry, looked up): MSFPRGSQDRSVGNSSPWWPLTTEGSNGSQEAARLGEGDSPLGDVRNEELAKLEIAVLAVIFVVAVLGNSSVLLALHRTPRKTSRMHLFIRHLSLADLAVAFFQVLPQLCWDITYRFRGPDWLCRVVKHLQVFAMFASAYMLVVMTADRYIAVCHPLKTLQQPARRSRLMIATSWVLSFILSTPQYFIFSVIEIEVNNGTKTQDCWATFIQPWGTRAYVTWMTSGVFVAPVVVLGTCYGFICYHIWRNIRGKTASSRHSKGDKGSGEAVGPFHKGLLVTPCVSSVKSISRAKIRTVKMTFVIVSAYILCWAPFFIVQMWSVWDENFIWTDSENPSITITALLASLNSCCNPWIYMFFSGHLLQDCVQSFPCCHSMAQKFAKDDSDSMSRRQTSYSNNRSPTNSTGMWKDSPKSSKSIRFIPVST
# Sequence of rat Thyrotropin Releasing Hormone Receptor (TRH), Trhr (gene 25570) (Q01717 whole entry, looked up): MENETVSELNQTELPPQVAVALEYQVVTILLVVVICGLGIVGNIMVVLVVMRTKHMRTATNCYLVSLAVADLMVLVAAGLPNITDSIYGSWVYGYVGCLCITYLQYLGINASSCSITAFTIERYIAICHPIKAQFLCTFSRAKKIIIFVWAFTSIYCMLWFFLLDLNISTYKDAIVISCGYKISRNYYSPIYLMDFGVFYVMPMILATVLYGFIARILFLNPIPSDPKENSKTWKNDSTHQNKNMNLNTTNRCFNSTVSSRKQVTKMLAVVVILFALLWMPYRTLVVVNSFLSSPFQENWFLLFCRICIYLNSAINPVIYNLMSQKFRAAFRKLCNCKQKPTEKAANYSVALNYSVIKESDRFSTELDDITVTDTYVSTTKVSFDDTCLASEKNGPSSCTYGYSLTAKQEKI
# Sequence of rat Gamma-Aminobutyric Acid Type A Receptor, Non-Selective (GABAR-NonSelective), Gabra1 (gene 29705) (P62813 whole entry, looked up): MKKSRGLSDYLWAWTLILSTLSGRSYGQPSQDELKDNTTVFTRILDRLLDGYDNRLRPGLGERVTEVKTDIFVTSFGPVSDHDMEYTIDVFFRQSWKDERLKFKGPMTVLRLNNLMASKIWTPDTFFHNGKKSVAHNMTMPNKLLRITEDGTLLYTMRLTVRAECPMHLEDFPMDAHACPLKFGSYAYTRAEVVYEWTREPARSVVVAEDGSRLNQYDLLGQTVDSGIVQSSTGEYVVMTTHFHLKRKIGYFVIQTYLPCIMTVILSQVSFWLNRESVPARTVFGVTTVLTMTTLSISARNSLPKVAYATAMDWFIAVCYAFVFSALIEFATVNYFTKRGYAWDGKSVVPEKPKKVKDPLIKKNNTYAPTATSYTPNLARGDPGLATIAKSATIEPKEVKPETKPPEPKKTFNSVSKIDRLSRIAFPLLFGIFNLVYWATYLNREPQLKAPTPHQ
# Sequence of rat Opioid Receptor, Non-selective Sodium (Na+) Binding, Oprm1 (gene 25601) (P33535 whole entry, looked up): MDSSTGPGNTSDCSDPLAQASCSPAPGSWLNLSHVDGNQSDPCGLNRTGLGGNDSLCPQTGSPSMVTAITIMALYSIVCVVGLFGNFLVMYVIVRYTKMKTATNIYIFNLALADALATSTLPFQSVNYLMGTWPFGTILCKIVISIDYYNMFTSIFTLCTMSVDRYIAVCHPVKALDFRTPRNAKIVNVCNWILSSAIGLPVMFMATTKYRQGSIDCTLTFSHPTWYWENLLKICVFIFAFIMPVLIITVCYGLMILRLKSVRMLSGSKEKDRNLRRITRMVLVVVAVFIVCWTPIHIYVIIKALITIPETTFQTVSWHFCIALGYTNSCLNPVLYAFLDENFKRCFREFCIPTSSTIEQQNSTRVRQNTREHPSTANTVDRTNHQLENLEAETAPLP
smiles,measurement,setting,value
CC[C@H](NC(=O)c1cc(F)ccc1NS(=O)(=O)c1cccc2cccnc12)c1ccccc1,outcome,[1],inactive
same,outcome,[2],inactive
same,AC50,[3],0.246 µM (active)
Cc1cc(F)ccc1-c1cc(N2CC[C@@H](O)[C@H]2CO)ncc1N(C)C(=O)C(C)(C)c1cc(C(F)(F)F)cc(C(F)(F)F)c1,AC50,[1],0.274 µM (active)
same,outcome,[4],inactive
same,AC50,[2],5.99 µM (active)
same,outcome,[5],inactive
CC(O)CC(C)(C)O (centres undefined),outcome,[6],inactive
same,outcome,[4],inactive
same,outcome,[2],inactive
same,outcome,[5],inactive
NCc1cccc(C2CCN(C(=O)c3ccc(C#Cc4ccccc4F)o3)CC2)c1,AC50,[4],11.2 µM (active)
same,AC50,[7],15 µM (active)
same,outcome,[8],inactive
same,AC50,[9],21.1 µM (active)
same,AC50,[2],2.68 µM (active)
same,AC50,[3],2.7 µM (active)
CC(C)(c1cc(Br)c(O)c(Br)c1)c1cc(Br)c(O)c(Br)c1,outcome,[4],inactive
CCN(Cc1cccnc1)C(=O)c1cccc(Cl)c1[C@]1(C)C(=O)N(Cc2ccc(OC)cc2OC)c2ccc(Cl)cc21,AC50,[1],23.6 µM (active)
same,AC50,[6],9.75 µM (active)
same,AC50,[4],13.9 µM (active)
same,AC50,[8],29 µM (active)
same,AC50,[9],5.48 µM (active)
same,AC50,[2],17.5 µM (active)
same,AC50,[10],16.8 µM (active)
same,AC50,[3],1.07 µM (active)
CCCCCCCCCCCC[N+](C)(C)C,AC50,[1],44.9 µM (active)
same,AC50,[2],13 µM (active)
C[C@]12CC[C@@H]3c4ccc(O)cc4CC[C@H]3[C@@H]1CCC2=O,AC50,[4],13.9 µM (active)
CN(C)C(=O)C1(N2CCCCC2)CCN(CC[C@@]2(c3ccc(Cl)c(Cl)c3)CN(C(=O)c3ccccc3)CCO2)CC1,AC50,[1],10.9 µM (active)
same,AC50,[6],0.00216 µM (active)
same,AC50,[4],3.48 µM (active)
same,AC50,[7],12.6 µM (active)
same,outcome,[11],inactive
same,AC50,[8],38.2 µM (active)
same,outcome,NCBI gene 24521,inactive
same,AC50,[9],0.655 µM (active)
same,AC50,[2],0.822 µM (active)
same,AC50,[12],4.68 µM (active)
same,AC50,[10],2 µM (active)
same,AC50,[13],29.3 µM (active)
CN(C[C@@H](CC[N+]12CCC(C3CCCCC3)(CC1)CC2)c1ccc(Cl)c(Cl)c1)C(=O)c1cc(C(F)(F)F)cc(C(F)(F)F)c1,AC50,[1],0.403 µM (active)
same,AC50,[6],5.47 µM (active)
same,AC50,[4],12.5 µM (active)
same,outcome,[12],inactive
same,AC50,[13],38.2 µM (active)
O=CCCCC=O,outcome,[14],inactive
CCCCCCCCOC(=O)c1cc(O)c(O)c(O)c1,outcome,[6],inactive
same,AC50,[2],17.7 µM (active)
same,AC50,[3],0.439 µM (active)
C[C@]12CC[C@@H]3c4ccc(O)cc4CC[C@H]3[C@@H]1CC[C@H]2O,outcome,[4],inactive
CCOC(=O)O[C@H](C)OC(=O)c1ccc2c(c1)cc(C(=O)NC1CCN(C(C)C)CC1)n2Cc1cc(-c2ccc(Cl)s2)on1,AC50,[1],32.1 µM (active)
same,AC50,[7],14.9 µM (active)
same,AC50,[9],9.36 µM (active)
same,AC50,[2],9.62 µM (active)
same,outcome,[15],inactive
CCCOC(=O)c1cc(O)c(O)c(O)c1,AC50,[6],7.59 µM (active)
CN(C)c1ccc(C(=C2C=CC(=[N+](C)C)C=C2)c2ccc(N(C)C)cc2)cc1,AC50,[1],15.6 µM (active)
same,AC50,[6],11.5 µM (active)
same,AC50,[4],9.72 µM (active)
same,outcome,[7],inactive
same,AC50,[11],16.4 µM (active)
same,AC50,[9],4.99 µM (active)
same,AC50,[2],0.263 µM (active)
same,outcome,[12],inactive
same,AC50,[15],16.7 µM (active)
same,AC50,[3],1.4 µM (active)
COc1ccc2cc(S(=O)(=O)N[C@H](CC(=O)N[C@H](Cc3ccc(CN4[C@H](C)CCC[C@@H]4C)cc3)C(=O)N(C)C(C)C)c3ccc4c(c3)OCO4)ccc2c1,AC50,[1],11.4 µM (active)
same,AC50,[6],8.07 µM (active)
same,AC50,[4],4.72 µM (active)
same,AC50,[7],5.07 µM (active)
same,outcome,[11],inactive
same,outcome,[8],inactive
same,AC50,[9],21.5 µM (active)
same,AC50,[2],5.03 µM (active)
same,AC50,[10],11.2 µM (active)
Cc1oc2c(NC(=O)c3c(Cl)cccc3Cl)cccc2c1C(C)(C)O,outcome,[1],inactive
same,outcome,[5],inactive
same,AC50,[3],1.26 µM (active)
